{"source": "PubChem BioAssay AID720580", "about": "(National Center for Advancing Translational Sciences (NCATS), 2013)", "note": "The campaign covered roughly 330,000 compounds. About 1,500 (0.45%) were called active. Not shown: some 6% with an inconclusive outcome. Calls come from the whole dose curve; tested in A549 cells. The full list was thinned out, with actives kept by preference. % is set by controls: 0 for no effect and ±100 for the full control effect; potency is the fitted concentration of half-maximal effect."}
{"experiment": "qHTS for Stage-Specific Inhibitors of Vaccinia Orthopoxvirus: Venus Reporter Primary qHTS; note: nearly all actives have a fitted effect of over 30% in size", "settings": "Vaccinia virus Venus reporter expression, fluorescence; series mostly up to 36.5 µM; activity change, negative = inhibition: at the top concentration"}
{"smiles": "CN(C)c1cccc(NC(=O)c2ccc(-c3ccc(F)c(F)c3)c3ccoc23)c1", "activity change, negative = inhibition": "-9.75% (inactive)"}
{"smiles": "COC(=O)c1ccc(NC(=O)CSc2nnc(C3CC3)n2C)cc1", "activity change, negative = inhibition": "-11.9% (inactive)"}
{"smiles": "CC(C)n1cnc2c(Nc3cccc(Cl)c3)nc(N(CCO)CCCO)nc21", "Potency": "11.2 µM (active)"}
{"smiles": "Cc1ccc(C)c(-n2c(SCC(=O)O)nc3sc4c(c3c2=O)CCCC4)c1", "activity change, negative = inhibition": "-18.6% (inactive)"}
{"smiles": "Cc1cn(COC/C=C/c2ccccc2)c(=O)[nH]c1=O", "activity change, negative = inhibition": "-11% (inactive)"}
{"smiles": "C#CCOCCOCCOCCNc1nc(N2CCN(C(=O)[C@H](CCC(=O)O)n3cc(CN)nn3)CC2)nc(N2CCN(C(=O)[C@H](CCC(=O)O)n3cc(CN)nn3)CC2)n1", "activity change, negative = inhibition": "-8.97% (inactive)"}
{"smiles": "Fc1ccc(N2CCN(Cc3ccc4c(c3)OCO4)CC2)cc1", "activity change, negative = inhibition": "-5.26% (inactive)"}
{"smiles": "NC(=S)N/N=C/c1coc2cc(Cl)ccc2c1=O", "activity change, negative = inhibition": "-2.91% (inactive)"}
{"smiles": "COc1ccc(/C=C/c2ccnc3ccccc23)cc1OC", "activity change, negative = inhibition": "-15.9% (inactive)"}
{"smiles": "CCOc1ccc(/C=N/NC(N)=S)cc1", "Potency": "1 µM (active)"}
{"smiles": "OCCCNc1nccc(-c2cc(Nc3cccc(Cl)c3)ncn2)n1", "Potency": "0.891 µM (active)"}
{"smiles": "CCOc1cc(N2CCOCC2)c(OCC)cc1NC(=O)COc1cccc(Cl)c1", "activity change, negative = inhibition": "-18.9% (inactive)"}
{"smiles": "O=C(COc1ccccc1C(=O)Nc1ccccc1)Nc1cccc(F)c1", "activity change, negative = inhibition": "-20.5% (inactive)"}
{"smiles": "COc1ccc(-c2c(C)cc3oc(=O)cc(-c4ccccc4)c3c2C)cc1OC", "activity change, negative = inhibition": "-14.3% (inactive)"}
{"smiles": "COC1C(O)C(C)OC(OC2CCC3(C=O)C(CCC4C3CCC3(C)C(C5=CC(=O)OC5)CCC43O)C2)C1O", "note": "(stereo unspecified)", "Potency": "0.1 µM (active)"}
{"smiles": "CCC(C)N1C(=O)S/C(=C/c2ccc(Sc3nc4ccccc4[nH]3)o2)C1=O", "note": "(stereo unspecified)", "Potency": "11.2 µM (active)"}
{"smiles": "Nc1nc(SCc2ccc([N+](=O)[O-])cc2)c2ncn(C3OC(CO)C(O)C3O)c2n1", "note": "(stereo unspecified)", "activity change, negative = inhibition": "-18.7% (inactive)"}
{"smiles": "Cc1cc2nc(-c3ccc(Cl)cc3)c(Cc3cccc(F)c3)n2c(C)c1Br", "activity change, negative = inhibition": "6.13% (inactive)"}
{"smiles": "C=CC(=O)Nc1ccc(Nc2ccnc(Nc3ccc(N4CCN(C)CC4)cc3)n2)cc1", "Potency": "10 µM (active)"}
{"smiles": "CC(C)(C)c1ccc(C(=O)C[n+]2cccc3cc(Cl)ccc32)cc1", "activity change, negative = inhibition": "313% (inactive)"}
{"smiles": "CCCNC(=O)C1(C)CCN(Cc2ccc(Cl)c(Cl)c2)C1", "note": "(stereo unspecified)", "activity change, negative = inhibition": "3.72% (inactive)"}
{"smiles": "CC1(C)OC(=O)C2=C(C[C@@H](C3CCCCC3)O[C@@H]2c2ccc(Cl)cc2)O1", "activity change, negative = inhibition": "-0.804% (inactive)"}
{"smiles": "c1ccc(Cc2c(-c3ccco3)nc3c4ccccc4ccn23)cc1", "activity change, negative = inhibition": "-0.586% (inactive)"}
{"smiles": "Cc1cnc(CNc2nc(-c3cccnc3)nc3ccccc23)cn1", "activity change, negative = inhibition": "0% (inactive)"}
{"smiles": "CCOC(=O)[C@]12CCC=C1N(Cc1cccc3ccccc13)C(=O)[C@H](CC(=O)NCc1cccc(C(F)(F)F)c1)C2", "activity change, negative = inhibition": "-28.4% (inactive)"}
{"smiles": "C=C(C)C(=O)O[C@H]1C/C(C)=C\\C(=O)/C=C(\\C)[C@H](O)[C@@H]2OC(=O)C(=C)[C@@H]21", "Potency": "10 µM (active)"}
{"smiles": "CCOC(=O)C1C(C)C(C(C)(C)C)N(S(=O)(=O)c2ccc(C)cc2)C1c1ccccc1", "note": "(stereo unspecified)", "activity change, negative = inhibition": "-24.5% (inactive)"}
{"smiles": "Cc1cccc(NC(=O)COC(=O)c2ccccc2OCc2cccc(Br)c2)c1", "activity change, negative = inhibition": "-15.5% (inactive)"}
{"smiles": "CCC(C)N(c1ccc(/C=C/c2ccnc3ccccc23)cc1)C(C)CC", "note": "(stereo unspecified)", "activity change, negative = inhibition": "25.9% (inactive)"}
{"smiles": "COc1ccc(C(O)C(O)(C(=O)OC(C)C)c2ccc(C)cc2)cc1", "note": "(stereo unspecified)", "activity change, negative = inhibition": "-12.4% (inactive)"}
{"smiles": "O=C(Cc1ccc2c(c1)CCCC2)Nc1ccccc1Cl", "activity change, negative = inhibition": "-2.79% (inactive)"}
{"smiles": "C#CCOCCOCCOCCNc1nc(N2CCN(C(=O)Cn3cc(CCO)nn3)CC2)nc(N2CCN(C(=O)[C@H](CCCCN)n3cc(CCCC)nn3)CC2)n1", "activity change, negative = inhibition": "7.77% (inactive)"}
{"smiles": "COc1cccc(CNCCc2c[nH]c3ccccc23)c1OCc1ccccc1F", "Potency": "10 µM (active)"}
{"smiles": "O=C1NC[C@H](Cc2ccc(O)cc2)N(C[C@H]2CCCN2C[C@H](Cc2ccccc2)N2C[C@H](Cc3ccccc3)N(CCc3ccccc3)C(=O)C2=O)C1=O", "activity change, negative = inhibition": "-2.33% (inactive)"}
{"smiles": "Cc1cc(Br)cn2c(Cc3ccsc3)c(-c3ccc(C#N)cc3)nc12", "activity change, negative = inhibition": "-6.63% (inactive)"}
{"smiles": "Fc1ccc2[nH]c3c(N4CCN(Cc5ccc6c(c5)OCO6)CC4)ncnc3c2c1", "Potency": "6.31 µM (active)"}
{"smiles": "Cn1c(=O)[nH]c(=O)c2c1nc(N1CCN(CCO)CC1)n2CCSc1nc2ccccc2s1", "activity change, negative = inhibition": "-9.09% (inactive)"}
{"smiles": "Cc1nc2c(OCc3ccc(Cl)cc3)cccn2c1N(C)Cc1cccs1", "activity change, negative = inhibition": "-19.4% (inactive)"}
{"smiles": "COc1ccc(C(=O)C(OP(=O)(OC)OC)c2ccccc2OC)cc1", "note": "(stereo unspecified)", "activity change, negative = inhibition": "-6.83% (inactive)"}
{"smiles": "O=c1[nH]c(N2CCN(Cc3ccc4c(c3)OCO4)CC2)nc2c1CCCC2", "activity change, negative = inhibition": "-2.01% (inactive)"}
{"smiles": "Cc1ccc(C)c(S(=O)(=O)N2CCN(c3ncnc4sccc34)CC2)c1", "Potency": "2.51 µM (active)"}
{"smiles": "O=S1(=O)CC(N2CCN(Cc3ccccc3F)CC2)CN1Cc1cn(Cc2cccc(C(F)(F)F)c2)nn1", "note": "(stereo unspecified)", "activity change, negative = inhibition": "-5.88% (inactive)"}
{"smiles": "Cn1c(NN)nc2sc3c(c2c1=O)CCC3", "activity change, negative = inhibition": "-13.9% (inactive)"}
{"smiles": "COc1ccc2c(c1O)-c1cccc3c1[C@@H](C2)N(C)CC3", "activity change, negative = inhibition": "-9.77% (inactive)"}
{"smiles": "CN1CC[C@H](c2c(O)cc(O)c3c(=O)cc(-c4ccccc4Cl)oc23)[C@H](O)C1", "Potency": "0.0794 µM (active)"}
{"smiles": "O=c1c(-c2cccc(Cl)c2)c[nH]n1-c1ccccc1", "activity change, negative = inhibition": "-15.6% (inactive)"}
{"smiles": "CC1=C(C(=O)N(C(C)C)C(C)C)CC(CC(=O)NCCCCc2ccccc2)C(=O)N1CCC1=CCCCC1", "note": "(stereo unspecified)", "activity change, negative = inhibition": "-14.9% (inactive)"}
{"smiles": "C#CCOCCOCCOCCNc1nc(N2CCN(C(=O)Cn3cc(CCCCN)nn3)CC2)nc(N2CCN(C(=O)[C@H](CCCCN)n3cc(CCC(=O)O)nn3)CC2)n1", "activity change, negative = inhibition": "-4.71% (inactive)"}
{"smiles": "COc1ccc(-c2cc3nc(NCCOc4ccccc4)ccn3n2)cc1", "activity change, negative = inhibition": "-8.89% (inactive)"}
{"smiles": "COC(=O)c1ccc2nc(-c3ccc(C)cc3)c(Cc3ccc(OC)cc3C)n2c1", "activity change, negative = inhibition": "-2.33% (inactive)"}
{"smiles": "CN(O)C(=S)c1ccccc1", "Potency": "11.2 µM (active)"}
{"smiles": "Nc1nc2c(Br)ccc(Br)c2cc1C(=O)NCCc1ccccc1", "activity change, negative = inhibition": "-9.13% (inactive)"}
{"smiles": "COC(=O)Cc1ccc(OC2(C)CCN(Cc3ccc4c(c3)OCCO4)C2)cc1", "note": "(stereo unspecified)", "activity change, negative = inhibition": "-6.83% (inactive)"}
{"smiles": "COc1ccc(C(C(=O)Nc2c(C)cccc2C)N2CCN(c3ccc(C)cc3)CC2)cc1", "note": "(stereo unspecified)", "activity change, negative = inhibition": "-3.04% (inactive)"}
{"smiles": "CCCNC(=O)C1(C)CCN1C(=O)Cc1ccc(-c2ccccc2)cc1", "note": "(stereo unspecified)", "activity change, negative = inhibition": "-8.6% (inactive)"}
{"smiles": "CCC(CC)C(=O)N1CCc2cc(OC)c(OC)cc2C1COc1ccc(F)cc1", "note": "(stereo unspecified)", "activity change, negative = inhibition": "-6.92% (inactive)"}
{"smiles": "COc1ccc(CN(Cc2ccccc2)C(=O)c2ccc(O)cc2)cc1COc1ccc(NC(C)=O)cc1", "Potency": "inactive"}
{"smiles": "COc1ccc(-c2coc3c(C(=O)NC(C)C)cccc23)c(C)c1", "activity change, negative = inhibition": "-4.73% (inactive)"}
{"smiles": "CCOC(=O)[C@]12CCCC=C1N(CCC1=CCCCC1)C(=O)[C@H](CC(=O)N1CCCCC1)C2", "activity change, negative = inhibition": "-21.2% (inactive)"}
{"smiles": "Cc1cccc(C)c1NC(=O)C(c1cccc2ccccc12)n1c(=O)c(-c2ccco2)nc2ccccc21", "note": "(stereo unspecified)", "activity change, negative = inhibition": "-16.4% (inactive)"}
{"smiles": "CCOP(=O)(OCC)C(Cc1ccccc1)N=C(c1ccccc1)c1ccccc1", "note": "(stereo unspecified)", "activity change, negative = inhibition": "11.1% (inactive)"}
{"smiles": "COc1ccc(C(=O)c2c3ccc([N+](=O)[O-])cc3[n+]([O-])n2CCCN)cc1", "Potency": "10 µM (active)"}
{"smiles": "C#CCOCCOCCOCCNc1nc(N2CCN(C(=O)Cn3cc(CCO)nn3)CC2)nc(N2CCN(C(=O)Cn3cc(CCCN=C(N)N)nn3)CC2)n1", "activity change, negative = inhibition": "-1.69% (inactive)"}
{"smiles": "Cc1cccc(N2CCN(c3ccc(NC(=O)/C=C\\C(=O)O)cc3)CC2)c1", "activity change, negative = inhibition": "-0.657% (inactive)"}
{"smiles": "COc1ccc(-c2c(C)cc3oc(=O)cc(-c4ccccc4)c3c2C)cc1F", "activity change, negative = inhibition": "-20.5% (inactive)"}
{"smiles": "CCN1CCC(O)(/C=C/c2ccc(C)cc2)C(C(=O)/C=C/c2ccc(C)cc2)C1", "note": "(stereo unspecified)", "Potency": "17.8 µM (active)"}
{"smiles": "CCCCCn1nnnc1-c1nc2cc3ccccc3cc2[nH]c1=O", "activity change, negative = inhibition": "64.3% (inactive)"}
{"smiles": "COc1ccc(C(NC(=O)C2CCN(CCCc3ccccc3)CC2)c2cccs2)cc1", "note": "(stereo unspecified)", "activity change, negative = inhibition": "-17.3% (inactive)"}
{"smiles": "CN[C@H]1C[C@H]2c3cc(Oc4ccccc4C)ccc3CCN2C(=O)[C@H]1[C@H](C)O", "activity change, negative = inhibition": "-0.143% (inactive)"}
{"smiles": "C#CCOCCOCCOCCNc1nc(N2CCN(C(=O)[C@H](C(C)C)n3cc(CCO)nn3)CC2)nc(N2CCN(C(=O)[C@H]([C@@H](C)CC)n3cc(CCCN=C(N)N)nn3)CC2)n1", "activity change, negative = inhibition": "-7.34% (inactive)"}
{"smiles": "CCOC(=O)C1=CC[C@@H](c2ccccc2)N(S(=O)(=O)c2ccc(C)cc2)[C@H]1c1ccc(CC)cc1", "activity change, negative = inhibition": "2.38% (inactive)"}
